In ChEMBL document CHEMBL1157539, “Thousands of chemical starting points for antimalarial lead identification” (Nature, 2010):

How the values were obtained:
Type in all cases: functional
Plasmodium falciparum [1] = assay: GSK_TCMDC: Inhibition of Plasmodium falciparum 3D7 in whole red blood cells, using parasite LDH activity as an index of growth. Test compounds present at 2uM
Plasmodium falciparum [2] = assay: GSK_TCMDC: Inhibition of Plasmodium falciparum Dd2 in whole red blood cells, using parasite LDH activity as an index of growth. Test compounds present at 2uM
HepG2 = assay: GSK_TCMDC: Percent inhibition of human HepG2 cell line. Test compounds present at 10uM.

| Structure (SMILES) | Inhibition (Plasmodium falciparum [1]) | Inhibition (Plasmodium falciparum [2]) | Inhibition (HepG2) |
| --- | --- | --- | --- |
| CCN(CC)CCNC(=O)c1ccc(N/C=C2\C(=O)Nc3ccc(S(=O)(=O)Cc4c(Cl)cccc4Cl)cc32)cc1 | 100% | 56% | 25% |
| O=C(O)C(F)(F)F.O=C1OC2(CN1CC1CCN(Cc3ccc(O)cc3Cl)C1)c1ccccc1-c1ccccc12 (stereo not given) | 84% | 84% | 16% |
| CC(C)(C(=O)Nc1ccc(C2CCC(NCC3CC3)CC2)c(Cl)c1)c1ccc(C(F)(F)F)cc1 (stereo not given) | 97% | 18% | 64% |
| CC(NC(=O)c1ccc(O)c(-c2ccc(Cl)c(Cl)c2)c1)C(=O)NC1CCCCC1 (stereo not given) | 96% | 82% | 0% |
| COc1ccc(C2=CCN(c3ccc(Cl)c(Cl)c3)C2=O)cc1OCCN1CCCCC1.Cl | 97% | 99% | 19% |
| COc1cc(C2CCCCC2)c(OC)cc1CC1c2cc(O)c(Cl)cc2CCN1C.Cl (stereo not given) | 100% | 100% | 12% |
| CSc1ccc(NC(=O)Nc2cc(C)nc3ccccc23)cc1Br | 100% | 66% | 7% |
| Cc1cc(Nc2ccccc2)nc(NCCOc2ccccc2)n1.Cl | 100% | 48% | 0% |
| Cc1ccc(C(=O)Cn2nc(-c3ccc(C)c(S(=O)(=O)N4CCCC4)c3)ccc2=O)cc1 | 94% | 70% | 0% |
| CCNc1cc(C(=O)N[C@@H](Cc2ccccc2)[C@H](O)CNC2(C(C)C)CCC2)cc(N2CCCCS2(=O)=O)c1.Cl | 99% | 85% | 0% |
